Records with an inconclusive call do not appear. Active and inactive are the calls of the source. Calls follow the shape of the dose curve; as a rule, active = well fitted curve in the direction sought with a large enough effect in the repeat runs; inconclusive = weak or mixed curves; inactive = no such curve, though single readings can be large; an effect the other way counts as inactive or inconclusive.
Key:
[1] = qHTS RealTime-Glo MT Cell Viability Assay in HepG2 cells - 8 hour (AID 1224873); also: nearly all actives have a fitted effect of over 55% in size
In short: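 HepG2 cells mixed with RealTime-Glo MT reagents (NanoLuc plus cell-permeant prosubstrate) were seeded at 600 cells/well, incubated 5 h at 37 C/5% CO2, then pinned with compounds in DMSO; nonlytic luminescence tracked viability during 40 h treatment.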

[2] = A CellTox Green Cytotoxicity Assay to monitor cytotoxicity in HEK293 cells - 24 hour (AID 1224875); also: series mostly up to about 77 µM; nearly all actives have a fitted effect of over 45% in size
In short: (§1)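 Each value comes from one timepoint of a single continuous run in which HEK293 cells with CellTox Green were exposed to compound for up to 40 h at 37 C, dye fluorescence rising with cell death.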

[3] = A CellTox Green Cytotoxicity Assay to monitor cytotoxicity in HepG2 cells - 16 hour (AID 1224876); also: nearly all actives have a fitted effect of over 45% in size
In short: (§2)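 Continuous culture of HepG2 cells with a membrane-impermeant DNA dye; rising fluorescence marks dead cells. Compound exposure lasted up to 40 h at 37 C, with reads every 8 h from 0 h.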

[4] = qHTS RealTime-Glo MT Cell Viability Assay in HepG2 cells - 32 hour (AID 1224877); also: nearly all actives have a fitted effect of over 55% in size
In short: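 Cells + NanoLuc/prosubstrate dispensed (600 cells/well) → 5 h at 37 C/5% CO2 → compounds in DMSO transferred → 40 h incubation at 37 C, luminescence read at 0, 8, 16, 24, 32, 40 h.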

[5] = A CellTox Green Cytotoxicity Assay to monitor cytotoxicity in HepG2 cells - 24 hour (AID 1224878); also: nearly all actives have a fitted effect of over 45% in size
In short: as §2

[6] = qHTS RealTime-Glo MT Cell Viability Assay in HEK293 cells - 0 hour (AID 1224880); also: nearly all actives have a fitted effect of over 45% in size; also: potency is read from the fitted curve at half-maximal effect; as to activity change, negative = cytotoxicity: top concentration of the series differs between compounds
In short: (§3)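 qHTS format; HEK293 cells with NanoLuc/prosubstrate reagent, 37 C/5% CO2 for 5 h pre-dosing; compounds 23 nL in DMSO; luminescence at each time point reflects viable cells.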

[7] = A CellTox Green Cytotoxicity Assay to monitor cytotoxicity in HEK293 cells - 32 hour (AID 1224881); also: nearly all actives have a fitted effect of over 40% in size
In short: as §1

[8] = A CellTox Green Cytotoxicity Assay to monitor cytotoxicity in HepG2 cells - 40 hour (AID 1224879); also: nearly all actives have a fitted effect of over 40% in size
In short: as §2

[9] = A CellTox Green Cytotoxicity Assay to monitor cytotoxicity in HepG2 cells - 0 hour (AID 1224882); also: nearly all actives have a fitted effect of over 35% in size
In short: as §2

[10] = qHTS RealTime-Glo MT Cell Viability Assay in HEK293 cells - 40 hour (AID 1224874); details: RealTime-Glo luminescence; max response: active compounds read low; also: nearly all actives have a fitted effect of over 50% in size
In short: as §3
% is scaled to controls: 0 for no effect and ±100 for the full control effect.

CCCCCOC(=O)CCC
inactive: outcome [1] | outcome [2] | outcome [3] | outcome [4] | outcome [5] | Potency [6] | Potency [7]

COCCOC(=O)C1=C(C)NC(C)=C(C(=O)OC(C)C)C1c1cccc([N+](=O)[O-])c1 (centres undefined)
active: Potency [6] 2390 nM
inactive: outcome [2] | outcome [3] | Potency [8]

O=Cc1ccc(Cl)c(Cl)c1
inactive: outcome [1] | outcome [2] | outcome [3] | outcome [4] | outcome [5] | Potency [8] | Potency [6] | Potency [7] | outcome [9]

O=C1c2ccccc2C(=O)C1c1ccccc1
inactive: outcome [1] | outcome [2] | outcome [3] | outcome [4] | outcome [5] | Potency [8] | Potency [6] | Potency [7] | outcome [9]

CC(CO)c1ccccc1 (centres undefined)
inactive: outcome [1] | outcome [2] | outcome [3] | outcome [5] | Potency [8] | Potency [6] | outcome [9]

CC(CN)CC(C)(C)CCN (centres undefined)
inactive: outcome [1] | outcome [2] | outcome [3] | Potency [8] | Potency [6] | outcome [9]

NS(=O)(=O)c1ccc(NC(=O)CCC(=O)O)cc1
inactive: outcome [1] | outcome [2] | outcome [3] | outcome [5] | Potency [8] | Potency [6] | Potency [7] | outcome [9]

O=C1c2ccccc2C(=O)c2cc(S(=O)(=O)O)ccc21
inactive: outcome [1] | outcome [2] | outcome [3] | outcome [4] | Potency [8] | Potency [6] | Potency [7]

COc1cc(C(=S)N2CCOCC2)cc(OC)c1OC
inactive: outcome [1] | outcome [2] | outcome [3] | outcome [4] | outcome [5] | Potency [6] | Potency [7] | outcome [9]

O=C(/N=N/C(=O)OCc1ccccc1)OCc1ccccc1
inactive: max response [10] -13.7% | outcome [2] | outcome [3] | outcome [4] | outcome [5] | Potency [8] | Potency [6] | Potency [7]

NCCN1CCOCC1
inactive: outcome [1] | outcome [2] | outcome [3] | outcome [4] | outcome [5] | Potency [6] | Potency [7]

N[C@@H](COP(=O)(O)O)C(=O)O
inactive: viability change, negative = cytotoxic [1] 0.974% [at 15.8 µM] | activity change [2] -7.17% [at 15.8 µM] | cytotoxicity increase [3] 1.02% [at 15.8 µM] | cytotoxicity [5] 0.599% [at 15.8 µM] | activity change, negative = cytotoxicity [6] 12.6% [at 15.8 µM] | cytotoxicity increase [7] -6.18% [at 15.8 µM] | cytotoxicity [9] 0.162% [at 15.8 µM]

CCOCCOC(=O)/C=C/c1ccc(OC)cc1
inactive: outcome [1] | outcome [2] | outcome [3] | outcome [4] | Potency [8] | Potency [6] | outcome [9]

Cc1nc2n(c(=O)c1CCN1CCC(c3noc4cc(F)ccc34)CC1)CCC[C@H]2O
inactive: viability change, negative = cytotoxic [1] -0.0945% [at 15.8 µM] | activity change [2] -3.48% [at 15.8 µM] | cytotoxicity increase [3] -0.968% [at 15.8 µM] | cytotoxicity [5] 0.861% [at 15.8 µM] | cytotoxicity increase [8] 0.318% [at 15.8 µM] | activity change, negative = cytotoxicity [6] 7.51% [at 15.8 µM] | cytotoxicity increase [7] 6.5% [at 15.8 µM]

CC(CC=O)CCCC(C)(C)O (centres undefined)
inactive: outcome [1] | outcome [2] | outcome [3] | outcome [4] | outcome [5] | Potency [6] | Potency [7] | outcome [9]

CC(=O)Nc1cccc(C)c1
inactive: outcome [1] | outcome [2] | outcome [3] | outcome [4] | outcome [5] | Potency [6] | Potency [7]

CC[C@H](C)C(=O)O[C@H]1C[C@H](O)C=C2C=C[C@H](C)[C@H](CC[C@@H](O)C[C@@H](O)CC(=O)O)[C@H]21
inactive: outcome [1] | outcome [2] | outcome [3] | outcome [5] | Potency [8] | Potency [6] | Potency [7] | outcome [9]

O=C(O)Cc1ccc(Cl)cc1Cl
inactive: max response [10] -0.186% | outcome [2] | outcome [4] | Potency [6] | Potency [7]

Source: PubChem BioAssay (Tox21)
